Data published in PubChem BioAssay AID1671190 (National Center for Advancing Translational Sciences (NCATS), 2021).
Screen size: about 580,000 compounds; about 6,100 (1.1%) were called active. Inconclusive results (about 15%) are left out. The call rests on the fitted dose curve; in most records, active means well fitted inhibition curve with a large enough effect; inconclusive means small, poorly fitted or top-dose-only effect, or another doubt; inactive means no such curve, though single readings can be large or run the other way. Shown is part of a subset that was picked to be rich in actives.

Molecular target: Polyunsaturated fatty acid lipoxygenase ALOX12 (Homo sapiens) (UniProt P18054)
Sequence (P18054 whole entry, looked up): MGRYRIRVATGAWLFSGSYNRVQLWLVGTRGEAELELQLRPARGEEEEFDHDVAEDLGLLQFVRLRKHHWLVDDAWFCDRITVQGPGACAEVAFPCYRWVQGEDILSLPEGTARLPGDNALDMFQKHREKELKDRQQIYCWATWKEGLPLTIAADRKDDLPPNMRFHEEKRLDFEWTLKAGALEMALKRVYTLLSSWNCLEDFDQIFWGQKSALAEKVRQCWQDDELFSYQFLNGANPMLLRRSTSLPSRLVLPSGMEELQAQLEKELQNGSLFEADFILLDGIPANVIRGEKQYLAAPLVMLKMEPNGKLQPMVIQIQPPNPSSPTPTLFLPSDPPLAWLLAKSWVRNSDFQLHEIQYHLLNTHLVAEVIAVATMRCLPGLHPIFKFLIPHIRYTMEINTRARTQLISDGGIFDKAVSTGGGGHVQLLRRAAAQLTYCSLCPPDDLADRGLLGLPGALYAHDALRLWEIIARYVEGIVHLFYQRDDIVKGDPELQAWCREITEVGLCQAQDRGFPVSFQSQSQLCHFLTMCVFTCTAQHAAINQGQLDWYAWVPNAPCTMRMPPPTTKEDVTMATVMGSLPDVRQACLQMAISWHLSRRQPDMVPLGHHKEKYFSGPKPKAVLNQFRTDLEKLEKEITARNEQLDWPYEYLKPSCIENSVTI
Test: Primary qHTS assay for inhibitors of human arachidonate 12S-lipoxygenase (ALOX12): Round 2
Settings: purified 12hLO, xylenol orange hydroperoxide absorbance; series mostly up to 108 µM; activity change, negative = inhibition: at the top concentration
In short: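 Hydroperoxide product was detected by ferrous iron/xylenol orange as the 573 to 405 nm absorbance ratio. Arachidonic acid at 40 uM (final) was turned over for 30 min at room temperature by 150 nM human 12hLO, pH 7.0 Hepes buffer, after 15 min compound preincubation.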
On the % scale 0 is the no-effect control and ±100 the full control effect; potency means the concentration at half of the fitted maximal effect.

SMILES | activity change, negative = inhibition | Potency
CCc1nnsc1C(=O)N(C)CCOc1ccccc1 | -7.12% (inactive) | 
COc1cccc(CN2CCC(C(=O)NC(c3ccc4c(c3)OCO4)c3ccccn3)CC2)c1 (configuration not stated) | -2.37% (inactive) | 
O=C1C=C(c2cccc(Cl)c2O)C[C@@H](c2ccc(F)cc2)C1 | -27.3% (inactive) | 
COC(=O)C1=C(C)Nc2nc3ccccc3n2C1c1cc(OC)c(O)c(OC)c1 (configuration not stated) | -5.58% (inactive) | 
CCOC(=O)C[C@H]1c2ccc(C(F)(F)F)cc2S(=O)(=O)N1c1ccccc1 | -16.8% (inactive) | 
CCOC(=O)Cn1c2c(c(-c3ccccc3OC)cc1=O)CCCC2 | 17.6% (inactive) | 
COc1ccc(OC)c(NC(=O)/C=C/c2ccc(C)o2)c1 | -4.21% (inactive) | 
CSc1ccc(/C=N/N2CCN(Cc3ccccc3Cl)CC2)cc1 | -1.35% (inactive) | 
O=S(=O)(c1cc(Cl)ccc1Cl)N1CCN(Cc2ccco2)CC1 | -3.3% (inactive) | 
N#Cc1ccc(-c2nc(C(=O)NC3CCCCCC3)no2)cc1 | 7.37% (inactive) | 
O[C@@H]1C[C@H](c2ccccc2)N(Cc2cccs2)C[C@H]1n1cc(C2CC2)nn1 | 0% (inactive) | 
CCOC(=O)N1CCN(C(=S)Nc2ccc(C)cc2C)CC1 | 0.181% (inactive) | 
O=C(CCN1CCN(C/C=C/c2ccccc2)CC1)Nc1cccc(F)c1 | -2.51% (inactive) | 
CC(C)(C)c1ccc(C(=O)NNC(=O)C2CC2)cc1 | -4.22% (inactive) | 
O=C(CCC1CCN(S(=O)(=O)c2ccccc2)CC1)NCCc1ccccc1 | 17.6% (inactive) | 
OC(CNCCc1ccc(Cl)cc1Cl)COc1ccccc1 (configuration not stated) |  | 12.6 µM (active)
O=C(CSc1nnc(-c2ccncc2)n1C1CCCCC1)Nc1ccccc1 | -13.7% (inactive) | 
Cc1ccc(-n2c(C3CCN(C(=O)c4ccoc4)CC3)n[nH]c2=O)cc1 | 54.3% (inactive) | 
CCOC(=O)c1sc(=S)n2c1[nH]c(=O)c1ccc(C(=O)OC)cc12 |  | 15.8 µM (active)
CN(CCOc1ccccc1)C(=O)c1cc(-c2ccco2)nc2ccccc12 |  | 31.6 µM (active)
COc1ccc(-c2c(C)c3ccc(OCC(=O)OC(C)(C)C)cc3oc2=O)cc1OC | 16.1% (inactive) | 
Cc1ccc(C)c(/C=C/c2nc3ccccc3s2)c1 | -17% (inactive) | 
O=c1cc2nc(-c3ccccc3)nc(SCCOc3ccc(Cl)cc3)n2[nH]1 | 0% (inactive) | 
N#Cc1c(-c2cccs2)nc(SCC(=O)c2ccc(Br)cc2)[nH]c1=O |  | 7.08 µM (active)
CCCc1cc(=O)oc2c(C)c(OCC(=O)c3ccc(-c4ccccc4)cc3)ccc12 | 8.56% (inactive) | 
CC1CCCCN1C(=O)Cn1c(=O)oc2cc(S(=O)(=O)N3CCCCC3)ccc21 (configuration not stated) | 1.67% (inactive) | 

SMILES | activity change, negative = inhibition | Potency
CCn1nc(C)c(CNC(=O)Nc2cc(Cl)ccc2OC)c1C | 23.7% (inactive) | 
CCCC(=O)C1C(=O)CC(c2ccc(OC)c(OC)c2)CC1=O (configuration not stated) | 46.2% (inactive) | 
CC(=O)C(=Cc1ccc(-c2cccc([N+](=O)[O-])c2)o1)C(C)=O |  | 0.631 µM (active)
O=C(O)c1ccc2nc[nH]c2c1 | 0.982% (inactive) | 
COCCN1C(=O)C(O)=C(C(=O)c2ccc(C)o2)C1c1ccc(O)c(OC)c1 (configuration not stated) |  | 17.8 µM (active)
COC(=O)C[C@H]1C=C[C@@H](NS(=O)(=O)c2ccc(C)cc2)[C@@H](CO)O1 | 5.66% (inactive) | 
O=c1[nH]c(CCl)nc2cc(-c3ccc(Cl)cc3)sc12 | 106% (inactive) | 
CC(=O)C1=C(O)C(=O)N(c2cccnc2)C1c1ccc([N+](=O)[O-])cc1 (configuration not stated) | -19.4% (inactive) | 
CC(Sc1cc(F)ccc1F)C(=O)Nc1ccnn1C(C)C (configuration not stated) | -13.5% (inactive) | 
O=C(Nc1cccnc1)c1cc(-c2ccc(F)cc2)nc2ccccc12 | -4.09% (inactive) | 
CCNc1nc(C(F)(F)F)c(C(=O)OCC)s1 | 40.4% (inactive) | 
COc1cccc(CN2CCCN(Cc3ccncc3)C(c3ccccc3)CC(=O)NCC2)c1OC (configuration not stated) | 67.7% (inactive) | 
Cn1cc(CN2CCn3c(nnc3[C@@H]3C[C@@H](O)CN3Cc3ccccc3)C2)c2ccccc21 | -4.36% (inactive) | 
COc1cc2c(cc1O)NC(=O)CC2c1cn[nH]c1-c1cc(C)ccc1C (configuration not stated) | 22.7% (inactive) | 
Cc1cccc(N2CCN(c3ccc(C(=O)O)cc3NC(=O)c3ccccc3F)CC2C)c1 (configuration not stated) |  | 50.1 µM (active)
CC(C)CCNc1nc(-c2ccc(S(=O)(=O)N3CCOCC3)cc2)cs1 | -5.58% (inactive) | 
CCc1nnsc1C(=O)N(C)Cc1c(F)cccc1Cl | 34% (inactive) | 
Cc1ccc2cc(C)c(Nc3cccc(C)c3C)nc2c1 | 0.82% (inactive) | 
O=C(CCNC(=O)N1CCN(C(=O)c2cc3ccccc3[nH]2)CC1)NCc1ccccn1 | 8.38% (inactive) | 
N#CC1=C(N)OC2=C(C(=O)CC(c3ccccc3)C2)C1c1cccs1 (configuration not stated) |  | 11.2 µM (active)
O=C(NCCn1c(-c2ccccc2)nc2ccccc21)NCc1ccccc1 | 1.71% (inactive) | 
O=C(C(c1ccccc1)c1ccccc1)N(Cc1ccco1)C1CC1 | -2.19% (inactive) | 
COC(=O)c1sc(=S)n(-c2ccccc2)c1N |  | 44.7 µM (active)
Cc1nn(C)c2nc(C(C)C)cc(C(=O)N3CCN(c4ncccn4)CC3)c12 | 43.9% (inactive) | 
O=C(NC1CCN(Cc2ccccc2)C1)c1cc2ccccc2oc1=O (configuration not stated) | 7.23% (inactive) | 
COc1cc(C=CC(=O)O)ccc1O | -8.61% [at 57.4 µM] (inactive) | 
